# This is a sample that favours compounds with a hit; in the whole collection about 1.9% have one here.
# GALR2 ag – activates the human galanin receptor 2. O43603. GALR2-expressing cells, agonist activation read-out. activation, % (concentration not given with the values). 0.48% of 140,000 active; in the data active = activation above about 5%, passing the limit was not always enough;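 note: 0% = vehicle buffer wells and 100% = reference agonist at full effect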
# S1P2 ag – agonists of human S1P2 receptor. S1P2-expressing cell line, agonist reporter read-out. 0.46% of 97,000 active. activation, % at 4.5 µM. O95136; in the data active = activation above about 16%;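 note: 0% = vehicle low control and 100% = maximal reference agonist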
# Target sequence (O95136 whole entry, looked up): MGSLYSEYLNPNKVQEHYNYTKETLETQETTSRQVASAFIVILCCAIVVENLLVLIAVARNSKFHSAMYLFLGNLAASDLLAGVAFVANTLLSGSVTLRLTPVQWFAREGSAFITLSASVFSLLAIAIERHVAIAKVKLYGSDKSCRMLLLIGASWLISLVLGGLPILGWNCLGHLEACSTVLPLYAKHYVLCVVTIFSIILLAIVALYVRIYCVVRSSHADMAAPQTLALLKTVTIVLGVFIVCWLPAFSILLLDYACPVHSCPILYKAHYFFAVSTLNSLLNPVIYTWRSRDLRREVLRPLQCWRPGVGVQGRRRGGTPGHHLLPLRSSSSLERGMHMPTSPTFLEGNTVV
# FAK blocker – inhibitors of human focal adhesion kinase | inhibition, %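 (tested at 7 µM)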 | biochemical FAK kinase activity assay | AID 727 | 0.84% of 97,000 active; in the data active = inhibition above about 19%;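 note: 0% = DMSO and 100% = reference compound high control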
# S1P2 blocker – S1P2 (human) receptor antagonism; inhibition, % at 5 µM; cell-based S1P2 antagonist assay, inhibition at 5 uM; 0.21% of 97,000 active; AID 736; O95136; in the data active = inhibition above about 45%;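 note: CRE beta-lactamase reporter cells expressing human S1P2 stimulated with S1P; 0% = agonist at EC80 alone and 100% = agonist plus reference antagonist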
# sdo1 growth – restores growth of sdo1-depleted yeast; S. cerevisiae sdo1-depleted JHY4D growth rescue, OD600 30 h; hits give high values; pdr5 snq2 efflux-pump mutant strain; z-score at 10 µM; 0.21% of 140,000 active;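 active = z-score above 3 at both the 24 hr and the 30 hr optical density reads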;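 note: z-score against mean and SD of all compound wells on the same plate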
# GALR2 blocker – antagonists of human galanin receptor 2 (GALR2); GALR2-expressing cells, antagonist mode; 0.39% of 140,000 active; inhibition, % at 4 µM; O43603; in the data active = inhibition above about 27%;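 note: cells stimulated with galanin 1-16 at roughly its EC80; 0% = agonist challenge control and 100% = basal control without agonist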
# GALR2 ag confirm – confirmation of human galanin receptor 2 (GALR2) agonists. GALR2-expressing cells, agonist activation. 10% of 460 active. AID 864. shares compounds with GALR2 ag. activation, % at 5.6 µM; in the data active = activation above about 8.4%;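 note: 0% = buffer-only vehicle wells and 100% = full reference agonist response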
# BLA activ ctr – activates beta-lactamase reporter in GALR2 agonist counterscreen; shares compounds with GALR2 ag; 10% of 460 active; CHO NFAT-bla reporter, beta-lactamase FRET activation; activation, % at 5.6 µM;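 active = activation above the screen-wide mean activation plus 3 SD, cut at about 8% in these data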;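 note: 0% = DMSO with PBS wells and 100% = thapsigargin positive control wells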
# * marks the source's active call; other numbers are inactive results; · = no result shown.
SMILES,GALR2 ag,S1P2 ag,FAK blocker,S1P2 blocker,sdo1 growth,GALR2 blocker,GALR2 ag confirm,BLA activ ctr
O=C(COC(=O)c1cc(Cl)ccc1Cl)NCCN1C(=O)CSC1=O,12*,·,·,·,0.28,19,-1,-3
COc1ccc(-c2ccc(SCC(=O)N3CCCC3)nn2)cc1OC,-2,-4,-2,-36,0.59,1,·,·
N#Cc1c(N)n(CCc2ccc(F)cc2)c2nc3ccccc3nc12,15*,16,-2,-30,-0.29,-19,4,9.4*
Cc1nc2ccccc2n1CCc1nc2c3ccccc3nc(SCC(=O)NCc3ccco3)n2n1,8.7*,-5,16,1,-0.34,-1,-1,1
Cc1[nH]c2ccccc2c1N=Nc1ccccc1C(=O)O,0,·,·,·,0.1,9,·,·
O=C(CSc1nc2ccccc2o1)Nc1ccc(N2CCOCC2)cc1,-1,-11,4,3,-0.51,1,·,·
O=C(Nc1ccc2nc(-c3ccccc3)[nH]c2c1)c1cccs1,1,2,-3,-24,0.82,4,·,·
CSc1nc(-c2ccc(F)cc2)cc(=O)[nH]1,-2,·,·,·,-0.32,-1,·,·
O=[N+]([O-])c1ccc(Nc2nc(N/N=C\c3ccc4c(c3)OCO4)nc(N3CCCCC3)n2)cc1,-3,-11,2,27,0.42,-9,·,·
COc1ccc(C(=O)N2CCC(O)(c3ccc(F)cc3)CC2)cc1OC,98*,-5,0,-30,1.1,-6,0,-3
Cc1ccc(-c2c3c(=O)n(C)c(=O)n(C)c3cn2Cc2ccccc2)cc1,71*,-5,3,-12,-0.77,-9,0,0
COc1cccc(CN(c2ccc3c(c2)CCC3)S(=O)(=O)c2ccc(-n3cnnn3)c(OC)c2)c1,0,·,·,·,-0.63,-3,·,·
CO/N=C/c1ccc(Sc2ccccc2)c([N+](=O)[O-])c1,-2,9,1,-19,-0.35,-13,·,·
CCCNC(=S)N1CCC(c2nc3cc(C)c(C)cc3[nH]2)CC1,32*,-6,7,12,0.02,-10,-1,-2
O=C1c2ccccc2C(Nc2ccc(S(=O)(=O)N3CCOCC3)cc2)N1Cc1ccco1 (stereo not given),-1,-2,6,22,0.24,-5,·,·
COc1ccc(OCCn2cc(/C=C(\C#N)C(=O)NCc3ccco3)c3ccccc32)cc1,13*,·,·,·,-0.32,1,4,3
COc1ccc(OC)c(CN2CCCC(C(=O)N3CCCCC3)C2)c1 (stereo not given),72*,0,-7,16,-0.69,3,0,-2
Cc1cc(C)c(S(=O)(=O)/N=C2/C=C(Sc3ncn[nH]3)C(=O)c3ccccc32)cc1C,0,·,·,·,-0.82,19,·,·
CCCC(=O)Nc1nc(C)c(-c2csc(Nc3ccccc3OC)n2)s1,1,-4,3,6,-0.09,-21,·,·
Nc1c(C(=O)NCc2ccco2)c2nc3ccccc3nc2n1CCc1ccc(F)cc1,24*,13,1,-34,-0.89,-13,10*,18*
N=c1c(S(=O)(=O)c2ccccc2)cc2c(=O)n3ccccc3nc2n1CC1CCCO1 (stereo not given),9,10,-1,-25,-1.1,0,2,3
CCOC(=O)c1c(C)n(C)c2ccc(OCC(O)CN3C(=O)c4ccccc4S3(=O)=O)cc12 (stereo not given),9,13,4,-31,0.79,-8,1,1
CC(C)(C)NS(=O)(=O)c1ccc(OCC(=O)NCCC2=CCCCC2)cc1,-3,-4,0,-7,0.24,-6,·,·
COC(=O)C1=C(C)OC(N)=C(C#N)C1c1ccccc1 (stereo not given),-1,-4,1,1,0.32,1,·,·
CNC1=C(N(C(C)=O)c2ccc(Br)cc2)C(=O)c2ccccc2C1=O,-1,·,·,·,-0.92,1,·,·
